Assay results: PubChem BioAssay (NCATS)
Records with an inconclusive call do not appear. Active and inactive are the calls of the source. The call rests on the fitted dose curve; in most records, active means well fitted inhibition curve with a large enough effect; inconclusive means small, poorly fitted or top-dose-only effect; inactive means no such curve, though single readings can be large or run the other way.

Assay: qHTS assay to identify inhibitors of the type 1 interferon - major histocompatibility complex class I in skeletal muscle: Counter screen cell viability and HiBit confirmation (AID 1347412); further: nearly all actives have a fitted effect of over 60% in size
Conditions: iHSKM muscle cells + IFN-b, HiBiT or CellTiter-Glo, 24 h; Viability; at 45.9 µM (top of the series)
Outline: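 HLA-B*08:01–HiBiT knock-in immortalized human myoblasts (C25cl48) stimulated with 4.0 ng/ml human IFN-beta and dosed with compound in a 12-point 1:3 titration (top final 46 uM). After 24 hrs at 37 C, HiBiT lytic luminescence or CellTiter Glo ATP read out.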
On the % scale 0 is the no-effect control and ±100 the full control effect.

| SMILES | activity change, negative = inhibition |
| --- | --- |
| Nc1nc(NCCNc2ncc(-n3ccnc3)c(-c3ccc(Cl)cc3Cl)n2)ccc1[N+](=O)[O-] | -15.1% (inactive) |
| CC(C)c1cnn2c(NCc3ccccc3)cc(N[C@@H](CO)[C@H](O)CO)nc12 | 18.9% (inactive) |
| CNC(=O)c1cc(Oc2ccc(NC(=O)Nc3cc(C(C)(C)C)nn3-c3ccc4ncccc4c3)c(F)c2)ccn1 | 26.8% (inactive) |
